SMILES strings stand for the structures. This is part of a sample that, as a whole, favours compounds with a hit. Of some 83,000 tested, about 20% had one in any assay.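 Negative percent growth values reflect cell death: -40 means 40% of the cells present at the start died, and -100 means all died.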 A number with no mark means an inactive call. Activity calls are given as the source filed them. Rule for the calls: active = growth percent below 10; inactive = the rest.

Holding throughout (assay): NCI-60 one-dose screen, 48 h (100 = growth as untreated, 0 = no growth, -100 = all killed)
Settings in all cases: 10 µM unless noted

Assay [1] deals with SK-MEL-2 melanoma.
Assay [2] has as its system EKVX NSCLC.
The test system of assay [3] is SN12C renal.
Assay [4] has as its system UO-31 renal.
In assay [5] the test system is TK-10 renal.
The test system of assay [6] is ACHN renal.
For assay [7], the system named is CAKI-1 renal.
The test system of assay [8] is A498 renal.
For assay [9], the system named is MOLT-4 leukemia.
Assay [10] relates to SR leukemia.
The test system of assay [11] is RPMI-8226 leukemia.
The test system of assay [12] is OVCAR-8 ovarian.
In assay [13] the test system is OVCAR-5 ovarian.
The test system of assay [14] is OVCAR-4 ovarian.
In assay [15] the test system is SK-OV-3 ovarian.
The subject of assay [16] is IGROV1 ovarian.
Assay [17] relates to OVCAR-3 ovarian.
Assay [18] relates to HS 578T breast.
Assay [19] deals with NCI/ADR-RES ovarian.
Assay [20] has as its system CCRF-CEM leukemia.

`CC(=O)/C(C)=N\OC(=O)Nc1ccccc1`: the growth in assay [1] was 107%; in assay [2], 95.6%; in [3], 107%; in assay [4], 80.8%; in assay [5], 97.5%; in assay [6] it was 101%. The growth in [7] was 97.8%; in [8], 101%; in assay [9], 90.4%; in [10] it was 106%; in assay [11], 102%; in assay [12], 106%. Moreover, the growth was 93.1% in assay [13]; 97.7% in [14]; 90.3% in [15]; 103% in [16]; 104% in [17]; 107% in assay [18]. Also, in [19], the growth is 101%.
As for `O=C(O)c1c[nH]c2ccccc2c1=O`, the growth in assay [1] was 95.1%; in assay [2], 103%; in assay [3], 103%; in [4], 90.6%; in assay [5], 97.7%; in assay [6], 102%. Besides, the growth was 100% in assay [7]; 127% in assay [8]; 90% in assay [9]; 99.9% in assay [10]; 97.8% in assay [11]; 108% in assay [12]. In addition, the growth in [13] is 93.9%; in assay [14], 93.4%; in assay [15], 92.3%; in [16] it was 99.2%; in [17], 107%; in assay [18], 112%. The growth in assay [19] was 104%.
Regarding `CCCCN(C(=O)CC)c1ccccc1`, the growth in assay [1] is 108%; in assay [2], 97%; in assay [3] it was 99.3%; in assay [4] it was 86.7%; in [5], 97.2%; in assay [6], 103%. Moreover, the growth in assay [7] was 101%; in assay [8], 83.3%; in assay [20], -8.28% (active); in [11] it was 85.1%; in assay [12], 101%; in assay [13], 105%. Also, the growth was 105% in [14]; 114% in assay [15]; 102% in assay [16]; 111% in assay [17]; 99.4% in [18]; 110% in assay [19].
In the case of `C/C(O)=C(/C=N/C(=S)Nc1ccccc1)C(=O)Nc1ccccc1C`, the growth in assay [1] is 114%; in assay [2], 96.6%; in assay [3], 94.8%; in assay [4], 89.7%; in [5] it was 110%; in assay [6], 103%. Moreover, the growth in assay [7] is 101%; in assay [8], 86.1%; in [20] it was 90.9%; in assay [10], 91.7%; in assay [11], 103%; in assay [12], 96.3%. Besides, the growth was 117% in assay [13]; 83% in [14]; 101% in [15]; 105% in assay [16]; 105% in [17]; 94.8% in [18]. Further, the growth in assay [19] was 103%.
On to `CC(c1ccccc1)N(C)C` (configuration not stated), for which the growth in assay [1] is 84%; in assay [2], 122%; in assay [3] it was 99.7%; in [4], 71.4%; in assay [5], 135%; in [6], 109%. Moreover, the growth was 96.5% in [7]; 139% in assay [8]; 84.3% in assay [9]; 67.3% in [10]; 155% in [11]; 117% in assay [12]. Also, the growth in assay [13] was 92.8%; in [14], 77.3%; in assay [16], 152%; in [17], 120%; in [18], 153%; in [19] it was 105%.
Consider `Cc1ccc(Cc2ccc(C)cc2)cc1`, for which the growth in assay [1] was 99.6%; in assay [2], 94.9%; in assay [3], 110%; in [4] it was 81.1%; in assay [5] it was 107%; in [6] it was 99.9%. In addition, the growth in [7] was 99.8%; in [8], 93.2%; in assay [9] it was 97.2%; in assay [10], 102%; in [11], 106%; in assay [12], 102%. Besides, the growth in [13] is 99.1%; in [14] it was 109%; in assay [15], 97.2%; in [16], 103%; in assay [17], 116%; in assay [18] it was 105%. The growth in assay [19] was 108%.
On to `CCCCCCCCCc1ccc(OC(C)=O)cc1`, for which the growth was 101% in assay [1]; 108% in [2]; 99.6% in assay [3]; 95.9% in assay [4]; 96.3% in [5]; 109% in [6]. In addition, the growth in [7] is 103%; in assay [8], 70.1%; in assay [9], 108%; in [10], 102%; in assay [11], 91.8%; in assay [12], 101%. Moreover, the growth in [13] is 105%; in [14], 107%; in assay [15], 119%; in assay [16], 111%; in assay [17], 108%; in assay [18], 96.3%. In addition, the growth in assay [19] was 119%.
Consider `CCC1CCC(C)NC1` (configuration not stated), for which the growth in assay [1] is 115%; in [2], 92.5%; in assay [3] it was 106%; in assay [4], 93.5%; in assay [5] it was 97.3%; in assay [6], 102%. The growth in [7] is 102%; in [8] it was 65.6%; in assay [9], 105%; in assay [10] it was 109%; in [11], 98.6%; in assay [12] it was 102%. The growth is 107% in [13]; 107% in assay [14]; 111% in [15]; 110% in assay [16]; 104% in assay [17]; 95.7% in assay [18]. Also, in assay [19], the growth was 101%.
Regarding `Clc1ncnc2nc[nH]c12`, the growth in assay [1] was 118%; in assay [2] it was 101%; in assay [3], 93.4%; in assay [4], 77.2%; in assay [5], 107%; in [6], 96.2%. The growth in assay [7] was 108%; in assay [8] it was 101%; in [20] it was 103%; in [10], 102%; in [11] it was 88.8%; in [12] it was 102%. Besides, the growth in assay [13] is 101%; in assay [14], 103%; in assay [17] it was 98.1%; in assay [18], 98%; in assay [19], 103%.

The record behind these values is PubChem BioAssay (NCI).
